PNC assembly inh: High Content Assay for Compounds that inhibit the Assembly of the Perinucleolar Compartment | PC3M PTB-GFP, PNC prevalence imaging, 16 h; hits give low values | AID 2417, 2010 | activity change (PNC), negative = inhibition, % at 10 µM | 3.1% of 140,000 active;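 active = readout at or below -70, meaning at least 70% loss of cells showing the perinucleolar compartment, a nuclear body marking cancer cells; inconclusive = readout between -30 and a set limit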
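PC3M cells stably expressing PTB-GFP, 750–1000 cells/well, treated 16 h at 37 °C with compound (23 nl of library stock), in duplicate. After paraformaldehyde fixation and Hoechst stain, imaged at 20x; PNC prevalence scored by image analysis.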
HPGD inh: qHTS Assay for Inhibitors of HPGD (15-Hydroxyprostaglandin Dehydrogenase); 15-hydroxyprostaglandin dehydrogenase [NAD(+)] (Homo sapiens), P15428; purified HPGD, NADH fluorescence kinetic, PGE2 substrate; Potency, µM, hits mostly inhibitors; 4.3% of 150,000 active; AID 894, 2007
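20 nM HPGD preincubated 15 min at room temperature with compound in 50 mM Tris-HCl pH 8, 0.01% Tween 20. Started with 1 mM NAD+ and 30 uM prostaglandin E2; NADH fluorescence (360/450 nm) read 5 times over 30-s intervals, last minus first.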
ALDH1A1 block: qHTS Assay for Inhibitors of Aldehyde Dehydrogenase 1 (ALDH1A1) | Purified ALDH1A1, NADH fluorescence, propionaldehyde substrate | 7.3% of 220,000 active | Potency, µM (series often up to 75.3 µM), most hits filed as inhibitors | Aldehyde dehydrogenase 1A1 (Homo sapiens), P00352
Target sequence (P00352 whole entry, looked up): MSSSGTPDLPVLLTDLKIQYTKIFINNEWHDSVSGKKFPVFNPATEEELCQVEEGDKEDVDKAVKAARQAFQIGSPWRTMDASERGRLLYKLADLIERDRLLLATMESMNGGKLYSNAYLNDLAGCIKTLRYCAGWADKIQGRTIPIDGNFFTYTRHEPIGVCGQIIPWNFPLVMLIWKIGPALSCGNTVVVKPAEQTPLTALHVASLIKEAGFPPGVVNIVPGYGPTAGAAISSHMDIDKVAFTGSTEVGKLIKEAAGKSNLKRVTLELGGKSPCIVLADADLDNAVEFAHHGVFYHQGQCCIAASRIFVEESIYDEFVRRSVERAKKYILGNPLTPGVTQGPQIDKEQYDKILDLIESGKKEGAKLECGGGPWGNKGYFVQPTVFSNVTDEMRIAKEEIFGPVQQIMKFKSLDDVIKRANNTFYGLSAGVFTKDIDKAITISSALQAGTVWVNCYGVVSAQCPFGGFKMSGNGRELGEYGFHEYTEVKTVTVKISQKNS
Numbers stand for hits; [ ] = dose if it differs, or a comment. In the library only some 11% were active in any assay of this set; here they are far more common. Unless noted, calls follow the shape of the dose curve; as a rule, active = well fitted inhibition curve with a large enough effect (not every such curve was filed as active); inconclusive = small, poorly fitted or top-dose-only effect, or another doubt; inactive = no such curve, though single readings can be large or run the other way.

How did O=C(CSc1nnc(-c2cccnc2)o1)Oc1ccccc1 do in these assays?
PNC assembly inh: inactive; HPGD inh: inactive; ALDH1A1 block: inconclusive

How did Cc1cc(C)nc(N2CCCC(C(=O)NC(C)CCc3ccco3)C2)n1 (stereo unspecified) do in these assays?
PNC assembly inh: inactive; ALDH1A1 block: inconclusive

What do the screens show for `CC(C)(C)C(=O)NC(=S)Nc1ccc(F)cc1`?
PNC assembly inh: inactive; HPGD inh: inactive; ALDH1A1 block: 22µM

How did O=[N+]([O-])c1ccccc1OCCOCCOc1cccc2cccnc12 do in these assays?
PNC assembly inh: -85.6; HPGD inh: inactive; ALDH1A1 block: inconclusive

What do the screens show for `CC(/C=C/c1ccccc1)=N\Nc1nc(-c2ccccc2)cs1`?
PNC assembly inh: -85; HPGD inh: inactive; ALDH1A1 block: inconclusive

Results for Cc1csc(NC(=O)c2ccc3c(=O)n4c(nc3c2)CCCCC4)n1 ?
PNC assembly inh: inactive; ALDH1A1 block: inconclusive

Results for CCc1n[nH]c(=S)n1/N=C/c1cc(Br)c(OC)cc1OC ?
PNC assembly inh: inactive; HPGD inh: 7.9µM; ALDH1A1 block: inactive

How did COc1ccc(NC(=O)/C=C/c2cccc(F)c2)cn1 do in these assays?
PNC assembly inh: inconclusive; HPGD inh: inactive; ALDH1A1 block: inactive

How did COC(=O)/C=C1\OC(c2ccccc2)=CC1=O do in these assays?
PNC assembly inh: inactive; HPGD inh: 20µM; ALDH1A1 block: 10µM

How did COc1cccc(CNCC(=O)N2C(C)CCCC2C)c1 (stereo unspecified) do in these assays?
PNC assembly inh: inactive; HPGD inh: inactive; ALDH1A1 block: inconclusive

Results for N#Cc1ccc(OC(=O)c2ccc(N=C(N)N)cc2)cc1 ?
HPGD inh: inactive; ALDH1A1 block: inactive[13.5 µM]

Results for CN1CCN(CC(=O)Nc2cccc3ccccc23)CC1 ?
HPGD inh: inactive; ALDH1A1 block: inactive[13.5 µM]

What do the screens show for `Cc1ccccc1OCCNc1cc(N2CCNCC2)ccc1[N+](=O)[O-]`?
ALDH1A1 block: inactive

Results for O=C(NC(=S)Nc1ccc2c(c1)OCCO2)c1ccccc1 ?
PNC assembly inh: inactive; HPGD inh: inactive; ALDH1A1 block: 22µM

Results for COC(=O)c1cc(NC(=O)C2CCCN(S(=O)(=O)c3c(C)n[nH]c3C)C2)cc(C(=O)OC)c1 (stereo unspecified) ?
ALDH1A1 block: inactive

How did Cc1oc2c(O)c(O)ccc2c(=O)c1-c1cnn(-c2ccccc2)c1 do in these assays?
PNC assembly inh: inconclusive; HPGD inh: 17.8µM; ALDH1A1 block: 28.2µM

Results for COc1ccc(NC(=O)CSc2nnc(-c3cccs3)n2C)cc1OC ?
PNC assembly inh: inactive; HPGD inh: inactive; ALDH1A1 block: inactive

Results for COc1ccc(C(=O)c2ccc(OC)cc2O)c(O)c1 ?
PNC assembly inh: inactive; ALDH1A1 block: inactive

What do the screens show for `CN(C)/C=C/c1onc(-c2c(Cl)cccc2Cl)c1C#N`?
ALDH1A1 block: 12.6µM

What do the screens show for `Cc1nonc1OC(C)CNc1ccc([N+](=O)[O-])cc1` (stereo unspecified)?
PNC assembly inh: inconclusive; HPGD inh: 28.2µM; ALDH1A1 block: inconclusive

What do the screens show for `Cc1nc(N[C@@H](Cc2c[nH]c3ccccc23)C(=O)O)c2oc3ccccc3c2n1`?
PNC assembly inh: inactive; HPGD inh: inconclusive; ALDH1A1 block: inactive

Results for COc1ccc(C(=O)NCCn2ccc3ccccc32)c(OC)c1 ?
PNC assembly inh: inactive; HPGD inh: inconclusive; ALDH1A1 block: 10µM

Results for CCOC(=O)c1c(NC(=O)/C=C/C(=O)O)sc(C)c1-c1ccc(F)cc1 ?
ALDH1A1 block: 14µM

What do the screens show for `COc1ccc(CSc2ncnc3sccc23)cc1F`?
ALDH1A1 block: inactive

What do the screens show for `CCOC(=O)c1c(C)c(C(=O)NCc2ccccn2)c(C)n1CC`?
PNC assembly inh: inactive; HPGD inh: inactive; ALDH1A1 block: inactive

Results for Cc1nc2ccc(S(=O)(=O)NCC(=O)N3CCc4ccccc43)cc2s1 ?
PNC assembly inh: inactive; HPGD inh: inactive; ALDH1A1 block: inactive

How did COCCCNC(=O)C1CCN(C(=O)Nc2ccc(Cl)cc2)CC1 do in these assays?
PNC assembly inh: inactive; HPGD inh: inactive; ALDH1A1 block: inactive

Results for CCOc1ccccc1NC(=S)NCc1cccn1C ?
ALDH1A1 block: inactive

What do the screens show for `O=C(O)c1cc(-c2ccc(/C=N/N3C(=O)C4C5C=CC(CC5)C4C3=O)o2)ccc1Cl` (stereo unspecified)?
ALDH1A1 block: 11.2µM

Results for CCOC(=O)N1CCN(C(=O)c2ccc3c(c2)NC(=O)C(N2CCOCC2)S3)CC1 (stereo unspecified) ?
PNC assembly inh: inactive; HPGD inh: inactive; ALDH1A1 block: inactive

How did CC[C@H](CC[C@H](C)[C@@H]1CC[C@@H]2[C@H]3CC=C4C[C@@H](O)CC[C@]4(C)[C@H]3CC[C@]21C)C(C)C do in these assays?
HPGD inh: inactive; ALDH1A1 block: inactive

What do the screens show for `Nc1n[nH]c(S(=O)(=O)CCCc2ccccc2)n1`?
PNC assembly inh: inconclusive; HPGD inh: inactive; ALDH1A1 block: inactive

How did O=C(CCN1c2ccccc2Sc2ccccc21)OCC(=O)N1CCN(C(=O)c2ccco2)CC1 do in these assays?
PNC assembly inh: inactive; HPGD inh: inactive; ALDH1A1 block: inconclusive

How did O=C1N(Cc2ccccc2F)c2ccccc2C12OCCCO2 do in these assays?
PNC assembly inh: inactive; HPGD inh: inactive; ALDH1A1 block: 22.4µM

How did Oc1ccc(/C=N/NC(=S)N/N=C/c2ccc(O)cc2)cc1 do in these assays?
ALDH1A1 block: inactive

Results for COc1cc(CCNC(C)=O)c(C(=O)/C=C/c2cccc(OC)c2OC)cc1OC ?
HPGD inh: inactive; ALDH1A1 block: inactive

How did O=C(N1CCCCCC1)n1c(Cc2ccccc2)nc2ccccc21 do in these assays?
PNC assembly inh: -119; HPGD inh: inactive; ALDH1A1 block: inactive

Results for Cc1nn(-c2ccccc2)c(/N=C/c2ccc(O)cc2)c1-c1ccccc1 ?
PNC assembly inh: inconclusive; HPGD inh: inactive; ALDH1A1 block: inactive

Results for Fc1cccc(Cl)c1CNn1cn[nH]c1=S ?
ALDH1A1 block: inactive

Results for COC(=O)C[C@H]1c2ccccc2[C@H]2C(=C[C@@H](C)[C@H]3C(=O)N(O)C(=O)[C@H]32)N1C(=O)OC ?
HPGD inh: inactive; ALDH1A1 block: inactive[13.5 µM]

Results for CC(=O)NCCCNS(=O)(=O)c1ccc(C)cc1 ?
ALDH1A1 block: inactive

How did COc1ccccc1/C=N/N(C(C)=O)c1nc(-c2ccc(F)cc2)cs1 do in these assays?
PNC assembly inh: inactive; HPGD inh: inactive; ALDH1A1 block: inactive

What do the screens show for `Cc1cc(C)n(/N=C/c2cc([N+](=O)[O-])ccc2O)c(=O)c1`?
ALDH1A1 block: inactive

What do the screens show for `O=C(c1ccc2c(=O)n(Cc3ccco3)c(=S)[nH]c2c1)N1CCN(Cc2ccccc2)CC1`?
PNC assembly inh: inconclusive; HPGD inh: inactive; ALDH1A1 block: inconclusive

How did Cc1ccc(CNC(=O)c2ccc3c(=O)n(CC4CCCO4)c(=S)[nH]c3c2)cc1 (stereo unspecified) do in these assays?
PNC assembly inh: inactive; HPGD inh: inactive; ALDH1A1 block: inconclusive

Results for CCc1nc(N[C@@H](CC(C)C)C(=O)O)c2oc3ccccc3c2n1 ?
PNC assembly inh: inactive; HPGD inh: inactive; ALDH1A1 block: 0.891µM

What do the screens show for `O=C(Nc1ccccc1C(=O)O)c1cccc(NC(=O)c2ccc(Br)o2)c1`?
PNC assembly inh: inactive; HPGD inh: inactive; ALDH1A1 block: inconclusive

Results for O=C(CCc1ccccc1)NNC(=S)NC(=O)c1ccccc1 ?
PNC assembly inh: inactive; HPGD inh: inactive; ALDH1A1 block: 17.8µM

What do the screens show for `Cc1cc(OCC(=O)N(C(C)C)C(C)C)cc(C)c1Br`?
PNC assembly inh: inactive; HPGD inh: inactive; ALDH1A1 block: inconclusive

Results for COc1ccccc1C(c1nnnn1C(C)(C)C)N1CCCc2ccccc21 (stereo unspecified) ?
PNC assembly inh: inconclusive; HPGD inh: inactive; ALDH1A1 block: inactive

What do the screens show for `COc1ccc(C(=O)/C=C/c2cn(CC(O)CN3CCOCC3)c3ccccc23)cc1` (stereo unspecified)?
PNC assembly inh: inactive; HPGD inh: inactive; ALDH1A1 block: inconclusive

Screening results as filed in PubChem.
